High-throughput results (PubChem BioAssay)
HepG2 tox = HepG2 cytotoxicity, counter-screen for TGF-b inhibitors | HepG2 CAGA-GFP viability, ATP luminescence, 18 h | Potency, µM (doses to about 46.1 µM), without a hit: at the top dose activity change, negative = cytotoxicity, actives largely listed as cytotoxic | hit rate 0.76% among 410,000
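CellTiter-Glo luminescence gave cytotoxicity after 18 hours at 37 degrees C. The cells were HepG2 CAGA-GFP in 1% FBS DMEM, stimulated with 500 pg/mL TGF-beta after compound addition. %Activity was normalised to no-cell wells (complete cell-killing) and DMSO (no toxicity), and curves were fitted and classified.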
ATXN viability = cell viability loss in ATXN counter-screen; S2 cells (HEK-293 line with an ATXN2-luciferase reporter) viability, CellTiter-Fluor protease fluorescence, 24 h; Potency, µM (top dose mostly 56.7 µM), most hits filed as cytotoxic; hit rate 0.49% among 400,000; further: nearly all actives have a fitted effect of over 40% in size
HttQ103 aggreg = mutant huntingtin aggregation inhibition | PC12 HttQ103-GFP aggregates, Acumen cytometry, 40 h | Potency, µM (titrated, usually from 46.1 µM), for the others: at the highest dose activity change, negative = inhibition, usual class: inhibitors | hit rate 1.1% among 220,000 | AID 1688; further: on the % scale 0 is the no-effect control and ±100 the full control effect; nearly all actives have a fitted effect of over 60% in size
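Read-out: GFP aggregate count by laser scanning cytometer (488 nm excitation, 500-530 nm emission, 1–25 µm objects >6 SD above background). Cells: PC12, inducible HTTex1-Q103-GFP, 100 nM tebufenozide; compounds titrated.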
TGFb inhibitor = inhibitors of TGF-b signaling | HepG2 CAGA-GFP TGF-b/SMAD3 reporter, GFP fluorescence, 18 h; TGF-beta stimulated, 500 pg/mL final | Potency, µM (doses to about 46.1 µM), for inactives: top-dose activity, negative = inhibition, hits mostly inhibitors | hit rate 1.2% among 410,000; further: on the % scale 0 is the no-effect control and ±100 the full control effect; nearly all actives have a fitted effect of over 65% in size
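First, reporter cells (HEPG2 CAGA-GFP) rested 2 h at 37 degrees C. Next, compounds were pinned in and TGF-beta added to 500 pg/mL final. After 18 h, GFP was imaged per cell and summed per well.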
HTT ATP protect = protects HTT-Q103 PC12 cells, measured by ATP | PC12 HTT-Q103 induced, cytoprotection, ATP luminescence, 40 h | hit rate 0.14% among 230,000 | Potency, µM (highest dose often 56.4 µM), without a hit: cytoprotection (ATP increase), most hits filed as activators; further: % of control where 0% means no effect; nearly all actives have a fitted effect of over 45% in size
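Huntington model: PC12 line, ecdysone-inducible HTTQ103 exon1–GFP, tebufenozide 100 nM. Test articles in a dose series. Endpoint luminescence from cellular ATP.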
ATXN2 expr inh = inhibitors of ATXN2 expression; Potency, µM (series often up to 57 µM), without a hit: at the highest dose activity change, negative = inhibition, most hits filed as inhibitors; hit rate 0.72% among 360,000; HEK-293 ATXN2-luciferase reporter, luminescence, 24 h; further: on the % scale 0 is the no-effect control and ±100 the full control effect; nearly all actives have a fitted effect of over 55% in size
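qHTS (up to 57 uM final) was run with 24 h compound exposure of reporter cells at 37 °C. Each well was multiplexed: SteadyGlo luminescence measured ATXN2-luciferase expression after a fluorogenic Gly-Phe-AFC viability readout (25 uM final).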
* marks the source's active call; other numbers are inactive results; ! = not confirmed by another sample; [ ] = dose if it differs, or a comment. Shown are actives, neighbours in structure and some others; about 2.8% of the full set was active somewhere. The call rests on the fitted dose curve; in most records, active means well fitted curve in the direction sought with a large enough effect; inconclusive means small, poorly fitted or top-dose-only effect, or another doubt; inactive means no such curve, though single readings can be large; an effect the other way counts as inactive or inconclusive. Potency means the concentration at half of the fitted maximal effect.

`O=C1C[C@H](c2ccc3ccccc3c2)N1S(=O)(=O)c1ccccc1[N+](=O)[O-]` gave HepG2 tox -4% and TGFb inhibitor 1%.
`CCOCCOC(=O)c1[nH]c2c(c1C)C(=O)CC(c1ccccc1)C2` (stereo unspecified) gave HepG2 tox -23%, ATXN viability inconclusive, TGFb inhibitor inconclusive and ATXN2 expr inh -14%.
For CCn1c(-c2ccccc2F)nc2cc(NC(C)=O)cc(C(=O)NCc3ncc(C)[nH]3)c21 the results were ATXN viability inactive.
`O=C(Nc1c(Cl)cc2c(c1Cl)Cc1cc([N+](=O)[O-])ccc1-2)C(Cl)Cl` gave HepG2 tox -56%, ATXN viability inconclusive, TGFb inhibitor 7.1µM* and ATXN2 expr inh 12%.
`COc1cccc(-c2ccc3ncnc(NCc4ccccc4)c3c2)c1` gave HTT ATP protect -241%.
`COc1cc2c(cc1OC)CN(c1nc(CN3CCCCC3)nc3sc4c(c13)CCCC4)CC2` gave HepG2 tox 11%, ATXN viability inconclusive, HttQ103 aggreg 28µM*, TGFb inhibitor 9% and ATXN2 expr inh -12%.
Screening CCCc1cc(=O)[nH]c(SCC(=O)NCCCC(=O)OCC)n1 returned HepG2 tox 0.45µM*, ATXN viability inactive, HttQ103 aggreg 21%, TGFb inhibitor 1%, HTT ATP protect 6% and ATXN2 expr inh -5%.
`CS(=O)(=O)c1ccc(C(=O)OCC(=O)N2CCCC2)cc1[N+](=O)[O-]` gave HepG2 tox -102% and TGFb inhibitor 11µM*.
`Cc1ccc2nc(-c3ccc(O)cc3)c(Nc3ccc(Cl)cc3)n2c1` gave HepG2 tox -83% and TGFb inhibitor 18µM*.
`COc1ccc(OC)c(/C=C/c2cc3ccccc3cn2)c1` gave HepG2 tox -22% and TGFb inhibitor inconclusive.
For C#CCOCCOCCOCCNc1nc(N2CCN(C(=O)CCCCCCCCCCNC(=O)[C@H](CO)n3cc(CCCSC)nn3)CC2)nc(N2CCN(C(=O)CCCCCCCCCCNC(=O)[C@H](CCCCN)n3cc(CCO)nn3)CC2)n1 the results were HepG2 tox -25%, ATXN viability inconclusive, TGFb inhibitor -16% and ATXN2 expr inh -18%.
For CC(C)C(NS(C)(=O)=O)c1nnc2n1CCN(Cc1cccc3ncccc13)CC2 (stereo unspecified) the results were ATXN viability inactive.
CCC(C)(C)C1CCc2[nH]nc(C(=O)O)c2C1 (stereo unspecified) was read as HepG2 tox -6%, ATXN viability inactive, TGFb inhibitor -7% and ATXN2 expr inh 1%.
Screening Cc1oc(-c2ccccc2NC(=O)C2CCCO2)nc1CNC(=O)c1[nH]c2c(C)ccc(C)c2c1C (stereo unspecified) returned ATXN viability inactive.
`Oc1ccc(Br)cc1CNc1cnc2ccccc2c1` gave HepG2 tox 13µM*, ATXN viability inactive and TGFb inhibitor inconclusive.
`Cc1ccccc1C(=O)N1CCN(C(c2ccccc2)c2ccccc2)CC1` gave HepG2 tox -30%, ATXN viability inconclusive, HttQ103 aggreg -27%[9.22 µM], TGFb inhibitor inconclusive and HTT ATP protect 12%[10 µM].
Screening CO[C@H]1/C=C\O[C@@]2(C)Oc3c(C)c(O)c4c(O)c(c5c(nc6cc(C)ccn65)c4c3C2=O)NC(=O)C(C)=CC=C[C@H](C)[C@H](O)[C@@H](C)[C@@H](O)[C@@H](C)[C@H](OC(C)=O)[C@H]1C returned ATXN2 expr inh -10%.
`O=C(N/N=C/c1cc([N+](=O)[O-])ccc1O)C1CCCCC1` gave HepG2 tox -12%, ATXN viability inactive, HttQ103 aggreg 10µM*, TGFb inhibitor 0%, HTT ATP protect -21%[10 µM] and ATXN2 expr inh inconclusive.
For COc1ccccc1C(=O)NCC(=O)Nc1ccccc1 the results were HepG2 tox 11%, ATXN viability inactive, HttQ103 aggreg 0.35µM*, TGFb inhibitor 11%, HTT ATP protect -16% and ATXN2 expr inh 5%.
`C=CC[n+]1c(-c2ccc(Cl)cc2Cl)csc1Nc1c(C)n(C)n(-c2ccccc2)c1=O` gave HepG2 tox 0%, ATXN viability inconclusive, HttQ103 aggreg -4%[9.22 µM], TGFb inhibitor inconclusive, HTT ATP protect -21%[1.9 µM] and ATXN2 expr inh -15%.
COc1cc2c(cc1OC)CN(c1nc(CN3CCOCC3)nc3sc4c(c13)CCCC4)CC2 was read as HepG2 tox -21%, ATXN viability inconclusive, HttQ103 aggreg inconclusive, TGFb inhibitor -22%, HTT ATP protect -33%[10 µM] and ATXN2 expr inh -24%.
`CCCN1CCC(NCc2cn(C)nc2-c2ccc(Oc3ccccc3)cc2)CC1` gave HepG2 tox 1.3µM*, ATXN viability inconclusive, HttQ103 aggreg 13%[9.22 µM], TGFb inhibitor inconclusive and HTT ATP protect -30%[10 µM].
For CCn1c2ccccc2c2cc(/C=C3/C=Cc4ccccc43)ccc21 the results were HepG2 tox -18% and TGFb inhibitor 7%.
`COC(=O)C1CCCCN1Cc1nc(N(C)C)c2ccccc2n1` (stereo unspecified) gave ATXN viability inactive.
CCC1(c2ccccc2)C(=O)NCNC1=O was read as HepG2 tox -3%, ATXN viability inactive, HttQ103 aggreg -9%, TGFb inhibitor 7%, HTT ATP protect 1.4µM*! and ATXN2 expr inh 1%.
For Cc1ccc(N=Cc2cc(Cc3ccccc3Cl)cc([N+](=O)[O-])c2O)c(O)c1 the results were HepG2 tox -25%, ATXN viability inconclusive, HttQ103 aggreg inconclusive, TGFb inhibitor inconclusive, HTT ATP protect inconclusive and ATXN2 expr inh inconclusive.
For CC(C)(C)C1CCc2c(sc(NC(=O)CCC(=O)O)c2C(=O)Nc2ccccc2C(F)(F)F)C1 (stereo unspecified) the results were HepG2 tox 16µM* and TGFb inhibitor inconclusive.
For O=C(CC1C(=O)N(c2ccccc2)C(=O)N1CCC1=CCCCC1)Nc1ccc(F)cc1 (stereo unspecified) the results were HepG2 tox -39%, ATXN viability inconclusive, TGFb inhibitor 11µM* and ATXN2 expr inh -22%.
`O=C(Cn1nnc(-c2ccccc2)n1)N/N=C/c1cc([N+](=O)[O-])ccc1O` gave HepG2 tox 6%, ATXN viability inconclusive, HttQ103 aggreg 7%, TGFb inhibitor 9%, HTT ATP protect 1%[10 µM] and ATXN2 expr inh inconclusive.
